{"source": "paper PMC7862700", "about": "“An all-to-all approach to the identification of sequence-specific readers for epigenetic DNA modifications on cytosine”", "test_in_all_cases": "DAPPL (digital affinity profiling via proximity ligation, sequencing); 10 mM Tris-HCl pH 7.5, 50 mM NaCl, 1 mM DTT, 4% glycerol, room temperature, 30 min; GST-TFs on glutathione beads, 16-mer random dsDNA library, 0.1% formaldehyde crosslink after washing; high values mean tight binding", "details_in_all_cases": "protein: recombinant; tags: N-terminal GST; dsDNA, one strand shown", "key": {"[1]": {"biological_target": "ETV1 (Homo sapiens, UniProt P50549 1-477)", "sequence (P50549 whole entry, the tested form may be a part)": "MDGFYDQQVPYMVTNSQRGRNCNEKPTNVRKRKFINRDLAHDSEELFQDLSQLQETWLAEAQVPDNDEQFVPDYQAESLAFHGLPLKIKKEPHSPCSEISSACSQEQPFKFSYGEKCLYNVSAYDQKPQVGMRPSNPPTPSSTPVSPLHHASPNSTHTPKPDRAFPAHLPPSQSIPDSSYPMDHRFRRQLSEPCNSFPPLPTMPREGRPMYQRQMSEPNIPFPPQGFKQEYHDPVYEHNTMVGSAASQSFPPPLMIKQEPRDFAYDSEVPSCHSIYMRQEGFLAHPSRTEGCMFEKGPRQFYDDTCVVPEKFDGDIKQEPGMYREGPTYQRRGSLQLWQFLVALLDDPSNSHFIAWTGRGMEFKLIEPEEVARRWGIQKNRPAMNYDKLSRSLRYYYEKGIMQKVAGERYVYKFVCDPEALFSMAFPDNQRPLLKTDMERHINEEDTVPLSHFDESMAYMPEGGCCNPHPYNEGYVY", "outline": "(§1)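 Binding signal is each hexamer's read frequency for a factor divided by its frequency in the tag-only sample. The factors were GST-fused human transcription factors from yeast, captured on glutathione beads, DNA-barcoded and pooled with that sample. Pools were incubated with 200 nmole of a random double-stranded 16-mer DNA library in Tris/NaCl/DTT/glycerol buffer at room temperature for 30 min, then washed, crosslinked with 0.1% formaldehyde, proximity-ligated with BsaI/T4 ligase (1 h, 37 °C), PCR-amplified and sequenced on an Illumina NextSeq500.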"}, "[2]": {"biological_target": "T1, ERF (Homo sapiens, UniProt P50548 1-548)", "T1 sequence": "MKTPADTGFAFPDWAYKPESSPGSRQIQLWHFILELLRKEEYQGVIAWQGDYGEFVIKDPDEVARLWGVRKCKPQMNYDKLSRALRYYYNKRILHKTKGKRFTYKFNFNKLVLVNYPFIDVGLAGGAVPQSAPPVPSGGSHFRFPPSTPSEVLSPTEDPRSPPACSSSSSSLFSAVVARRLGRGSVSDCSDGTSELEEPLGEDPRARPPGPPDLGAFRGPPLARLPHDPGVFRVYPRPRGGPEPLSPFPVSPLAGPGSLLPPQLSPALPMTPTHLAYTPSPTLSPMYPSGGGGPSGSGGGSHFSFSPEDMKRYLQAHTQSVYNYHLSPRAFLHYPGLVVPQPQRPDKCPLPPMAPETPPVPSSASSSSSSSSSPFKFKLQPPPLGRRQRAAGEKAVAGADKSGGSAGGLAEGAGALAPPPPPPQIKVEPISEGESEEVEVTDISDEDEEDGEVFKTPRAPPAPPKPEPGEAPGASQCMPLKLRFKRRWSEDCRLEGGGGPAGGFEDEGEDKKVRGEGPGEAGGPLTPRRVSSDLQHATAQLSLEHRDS", "outline": "as §1"}, "[3]": {"biological_target": "T2, ETV3L (Homo sapiens, UniProt Q6ZN32 1-361)", "T2 sequence": "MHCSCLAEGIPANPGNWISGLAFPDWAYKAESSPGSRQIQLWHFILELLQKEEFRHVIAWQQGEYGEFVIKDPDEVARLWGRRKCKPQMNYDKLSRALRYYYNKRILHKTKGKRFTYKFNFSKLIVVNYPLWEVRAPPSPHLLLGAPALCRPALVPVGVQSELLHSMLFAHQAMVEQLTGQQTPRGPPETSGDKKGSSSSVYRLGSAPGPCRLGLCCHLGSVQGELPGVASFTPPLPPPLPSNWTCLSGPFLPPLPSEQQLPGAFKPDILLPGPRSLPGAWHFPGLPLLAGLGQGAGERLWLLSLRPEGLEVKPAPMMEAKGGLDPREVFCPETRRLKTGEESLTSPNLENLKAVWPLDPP", "outline": "as §1"}, "[4]": {"biological_target": "T3, ETS2 (Homo sapiens, UniProt P15036 1-469)", "T3 sequence": "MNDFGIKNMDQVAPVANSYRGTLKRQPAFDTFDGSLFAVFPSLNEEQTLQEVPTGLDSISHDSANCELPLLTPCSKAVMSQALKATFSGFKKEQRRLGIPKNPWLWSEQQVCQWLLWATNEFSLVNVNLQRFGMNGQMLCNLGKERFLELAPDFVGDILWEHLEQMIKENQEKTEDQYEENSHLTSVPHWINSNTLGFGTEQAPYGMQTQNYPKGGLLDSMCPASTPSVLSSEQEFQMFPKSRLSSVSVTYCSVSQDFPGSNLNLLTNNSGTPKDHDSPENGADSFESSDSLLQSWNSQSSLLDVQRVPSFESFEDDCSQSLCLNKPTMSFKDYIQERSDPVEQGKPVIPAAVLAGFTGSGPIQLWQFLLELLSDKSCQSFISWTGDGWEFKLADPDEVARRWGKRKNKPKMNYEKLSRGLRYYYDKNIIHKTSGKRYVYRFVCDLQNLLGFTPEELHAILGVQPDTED", "outline": "as §1"}, "[5]": {"biological_target": "T4, SPDEF (Homo sapiens, UniProt O95238 1-335)", "T4 sequence": "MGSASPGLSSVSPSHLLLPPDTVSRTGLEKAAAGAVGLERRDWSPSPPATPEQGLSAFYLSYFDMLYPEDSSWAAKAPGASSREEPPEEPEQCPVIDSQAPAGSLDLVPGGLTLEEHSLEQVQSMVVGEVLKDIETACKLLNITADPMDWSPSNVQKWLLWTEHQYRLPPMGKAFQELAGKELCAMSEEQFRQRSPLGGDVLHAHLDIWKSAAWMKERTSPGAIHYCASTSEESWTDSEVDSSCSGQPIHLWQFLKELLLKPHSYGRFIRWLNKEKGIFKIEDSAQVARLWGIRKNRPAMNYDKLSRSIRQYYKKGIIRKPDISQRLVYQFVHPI", "outline": "as §1"}, "[6]": {"biological_target": "T5, ETV7 (Homo sapiens, UniProt Q9Y603 1-341)", "T5 sequence": "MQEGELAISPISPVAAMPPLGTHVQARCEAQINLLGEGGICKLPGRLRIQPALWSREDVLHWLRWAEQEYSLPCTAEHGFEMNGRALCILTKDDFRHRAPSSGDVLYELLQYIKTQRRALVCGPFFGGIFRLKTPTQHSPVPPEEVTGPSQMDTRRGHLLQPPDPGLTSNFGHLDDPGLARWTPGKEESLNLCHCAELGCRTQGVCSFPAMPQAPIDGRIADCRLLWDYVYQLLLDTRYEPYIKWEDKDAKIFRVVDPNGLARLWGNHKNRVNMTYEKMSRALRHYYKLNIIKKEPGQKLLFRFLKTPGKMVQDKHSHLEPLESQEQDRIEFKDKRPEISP", "outline": "as §1"}, "[7]": {"biological_target": "T6, ELF5 (Homo sapiens, UniProt Q9UKW6-2 1-255)", "T6 sequence": "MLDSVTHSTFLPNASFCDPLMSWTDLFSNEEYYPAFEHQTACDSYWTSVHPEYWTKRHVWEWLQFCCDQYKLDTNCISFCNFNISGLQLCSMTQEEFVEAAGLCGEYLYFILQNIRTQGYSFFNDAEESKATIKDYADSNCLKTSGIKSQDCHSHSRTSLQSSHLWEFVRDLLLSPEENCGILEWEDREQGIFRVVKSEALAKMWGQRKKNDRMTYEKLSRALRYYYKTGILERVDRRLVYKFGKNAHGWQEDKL", "outline": "as §1"}, "[8]": {"biological_target": "T7, ETV3 (Homo sapiens, UniProt P41162-2 1-143)", "T7 sequence": "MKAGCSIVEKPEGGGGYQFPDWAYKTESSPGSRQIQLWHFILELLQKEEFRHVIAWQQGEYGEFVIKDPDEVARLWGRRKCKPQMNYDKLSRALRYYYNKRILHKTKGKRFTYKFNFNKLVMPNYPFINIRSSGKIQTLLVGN", "outline": "as §1"}, "[9]": {"biological_target": "ETV6 (Homo sapiens, UniProt P41212 1-452)", "sequence (P41212 whole entry)": "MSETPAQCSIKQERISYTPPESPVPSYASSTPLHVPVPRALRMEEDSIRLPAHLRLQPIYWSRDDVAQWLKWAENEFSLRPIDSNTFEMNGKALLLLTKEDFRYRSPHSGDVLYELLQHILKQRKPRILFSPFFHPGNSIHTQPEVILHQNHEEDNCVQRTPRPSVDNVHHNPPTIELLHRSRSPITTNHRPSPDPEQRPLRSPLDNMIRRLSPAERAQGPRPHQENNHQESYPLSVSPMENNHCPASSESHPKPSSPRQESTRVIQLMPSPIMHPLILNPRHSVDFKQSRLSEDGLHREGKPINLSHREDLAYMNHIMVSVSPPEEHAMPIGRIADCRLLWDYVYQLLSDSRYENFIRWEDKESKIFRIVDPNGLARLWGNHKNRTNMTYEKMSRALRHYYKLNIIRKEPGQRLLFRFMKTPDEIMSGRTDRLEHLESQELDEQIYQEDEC", "outline": "as §1"}}, "data": [{"sequence": "CCTAAA", "values": [{"measurement": "binding signal", "setting": "[1]", "value": "1.31 fold enrichment (6-mer frequency, TF over GST control)"}, {"measurement": "binding signal", "setting": "[2]", "value": "1.4 fold enrichment (6-mer frequency, TF over GST control)"}, {"measurement": "binding signal", "setting": "[3]", "value": "1.32 fold enrichment (6-mer frequency, TF over GST control)"}, {"measurement": "binding signal", "setting": "[4]", "value": "1.33 fold enrichment (6-mer frequency, TF over GST control)"}, {"measurement": "binding signal", "setting": "[5]", "value": "1.32 fold enrichment (6-mer frequency, TF over GST control)"}, {"measurement": "binding signal", "setting": "[6]", "value": "1.34 fold enrichment (6-mer frequency, TF over GST control)"}, {"measurement": "binding signal", "setting": "[7]", "value": "1.27 fold enrichment (6-mer frequency, TF over GST control)"}, {"measurement": "binding signal", "setting": "[8]", "value": "1.28 fold enrichment (6-mer frequency, TF over GST control)"}, {"measurement": "binding signal", "setting": "[9]", "value": "1.25 fold enrichment (6-mer frequency, TF over GST control)"}]}]}
